Assay [1] is described as follows: Viability qHTS for spleen associated tyrosine kinase inhibitor (SYKi) naive MV4-11 cells (AID 1963823). Note: nearly all actives have a fitted effect of over 40% in size. Note: potency is the fitted concentration of half-maximal effect. The method in brief:
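Read-out: CellTiter-Glo luminescence. Exposure: 72 hr, 37 C, 5% CO2, 95% humidity. Cells: MV4-11 without SYK inhibitor history, 500/well, qHTS format.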

Assay [2] in a line: Viability qHTS for spleen associated tyrosine kinase inhibitor (SYKi) drug resistant MV4-11 cells (AID 1963824). Note: nearly all actives have a fitted effect of over 35% in size. Note: potency is the fitted concentration of half-maximal effect. The method in brief:
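SYK inhibitor-resistant MV4-11 AML cells, 500 per well, added to predispensed compounds and incubated 72 hr at 37 C, 5% CO2. Viability measured by CellTiter-Glo luminescence after 10 min at room temperature.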

Assay [3] can be described thus: Quantitative highthroughput screen to assess conditional lethalithy of NOMO1 cells grown in RPMI1640 with dialyzed fetal bovine serum (RPMI+ds) (AID 1963877).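 For Viability: series mostly up to about 46 µM; 100% = DMSO control wells and 0% = empty wells.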 Note: nearly all actives have a fitted effect of over 30% in size. Note: potency is the fitted concentration of half-maximal effect. The method in brief:
(§1)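 Each medium arm—HPLM with 10% dialyzed FBS, or RPMI1640 with 5 mM glucose and 10% untreated or dialyzed FBS—was screened against an 11-point, 3-fold compound titration for 48 h at 37 °C, with CellTiter-Glo luminescence as endpoint.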

A short description of assay [4]: Quantitative highthroughput screen to assess conditional lethalithy of NOMO1 cells grown in Human Plasma-Like Medium with dialyzed fetal bovine serum (HPLM+ds) (AID 1963878).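 For Viability: 100% = DMSO wells and 0% = empty wells on each plate.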 Note: nearly all actives have a fitted effect of over 35% in size. Note: potency is the fitted concentration of half-maximal effect. The method in brief: as §1
Assay [5] can be described thus: Quantitative highthroughput screen to assess conditional lethalithy of P12 Ichikawa cells grown in Human Plasma-Like Medium with dialyzed fetal bovine serum (HPLM+ds) (AID 1963879). For Viability: series mostly up to about 46 µM. Note: nearly all actives have a fitted effect of over 35% in size. Note: potency is the fitted concentration of half-maximal effect. The conditions noted are these: Potency: viability. The method in brief:
as §1

Assay [6] can be described thus: Quantitative highthroughput screen to assess conditional lethalithy of P12 Ichikawa cells grown in RPMI1640 with dialyzed fetal bovine serum (RPMI+ds) (AID 1963880).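 For Viability: 100% = DMSO wells and 0% = empty wells on each plate.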 Note: nearly all actives have a fitted effect of over 35% in size. Note: potency is the fitted concentration of half-maximal effect. As to conditions: Potency: P12-Ichikawa viability. The method in brief:
as §1

Assay [7] in a line: Cellular viability qHTS for adrenocortical cancer (ACC) cell line SW-13 (AID 1963989).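 For activity (max response): cells grown in serum-free medium with ITS supplement; % is set by controls: 0 for no effect and ±100 for the full control effect.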 Note: nearly all actives have a fitted effect of over 65% in size. Note: potency is the fitted concentration of half-maximal effect. As to conditions: SW-13 ACC cells viability, CellTiter-Glo, 48 h; activity (max response): stronger effect = lower value. The method in brief: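 48 h treatment, SW-13 in ITS/DMEM serum-free; doses up to 46 uM; readout CellTiter-Glo luminescence; curve fit four-parameter logistic.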
Assay [8] is described as follows: Cellular viability qHTS for adrenocortical cancer (ACC) cell line NCI-H295R (AID 1963990). Note: nearly all actives have a fitted effect of over 60% in size. Note: potency is the fitted concentration of half-maximal effect. The method in brief:
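Compound titrations (up to 46 uM final) are applied to NCI-H295R cultures for 48 h at 37C. Viable cell number is estimated by CellTiter-Glo signal, normalised to DMSO and doxorubicin controls.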

A short description of assay [9]: Quantitative highthroughput screen to assess conditional lethalithy of NOMO1 cells grown in RPMI1640 with untreated serum (RPMI+s) (AID 1963876). The method in brief: as §1
A short description of assay [10]: Quantitative highthroughput screen to assess conditional lethalithy of P12 Ichikawa cells grown in RPMI1640 with untreated serum (RPMI+s) (AID 1963881).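 For Viability: series mostly up to about 46 µM; 100% = DMSO wells and 0% = empty wells without cells.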 Note: nearly all actives have a fitted effect of over 35% in size. Note: potency is the fitted concentration of half-maximal effect. As to conditions: Potency: viability. The method in brief:
as §1

Assay [11] in a line: Quantitative highthroughput screen to assess conditional lethalithy of SEM cells grown in RPMI1640 with dialyzed fetal bovine serum (RPMI+ds) (AID 1963884). The method in brief:
as §1

Assay [12] in a line: Quantitative highthroughput screen to assess conditional lethalithy of SEM cells grown in RPMI1640 with unreated serum (RPMI+s) (AID 1963883).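 For Viability: 100% = DMSO wells and 0% = empty wells without cells.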 Note: nearly all actives have a fitted effect of over 35% in size. Note: potency is the fitted concentration of half-maximal effect. The method in brief:
as §1

A short description of assay [13]: Quantitative highthroughput screen to assess conditional lethalithy of SEM cells grown in Human Plasma-Like Medium with dialyzed fetal bovine serum (HPLM+ds) (AID 1963882). For Viability: series mostly up to about 46 µM. Note: nearly all actives have a fitted effect of over 35% in size. Note: potency is the fitted concentration of half-maximal effect. The method in brief:
as §1

Values joined by “and” are separate entries in the source; they are usually repeats but may differ in a detail not shown here. Equal entries are not always repeated. Records with an inconclusive call do not appear. A number with no mark means an inactive call. Active and inactive are the calls of the source. Calls come from the whole dose curve; as a rule, active = well fitted curve in the direction sought with a large enough effect; inconclusive = small, poorly fitted or top-dose-only effect, or another doubt; inactive = no such curve, though single readings can be large; an effect the other way counts as inactive or inconclusive.

In the case of `CC(C)C[C@H](CN)CC(=O)O`, the Potency result in assay [1], in assay [2], in assay [3], in assay [4], in assay [5] and in assay [6] was “inactive” throughout. Also, the Potency entry in assay [8] is “inactive”. For the same molecule, the activity (max response) in [7] was 8.17%.

As for `CC[C@@H](C(N)=O)N1CCCC1=O`, the Potency entry in [1], in assay [2], in [9], in assay [10] and in [8] was “inactive” each time. In [7], the activity (max response) is -2.57%.

As to `CC(C)(C)c1cc(C=C(C#N)C#N)cc(Br)c1O`, the Potency in assay [1] and in assay [2] was 16.6 µM (active) throughout. Also, the Potency result in assay [9], in assay [4], in assay [6], in assay [11] and in assay [8] was “inactive” in each case. Also, the activity (max response) in assay [7] is 9.19%.

With `N#Cc1ccccc1-c1cc(-c2ccccn2)cn(-c2ccccc2)c1=O`, the Potency result in [1] and in assay [2] was “inactive” throughout.

With `CC1(N2CCC(n3c([C@@H]4CCCNC4)nc4ccccc43)CC2)CCCCCCC1`, the Potency in assay [1] was 6.51 µM (active); in [2], 9.2 µM (active) and 7.42 µM (active); in [4], 13.2 µM (active); in [6] it was 13.2 µM (active); in assay [8] it was 17.8 µM (active).

As to `O=C1CC[C@@]2(O)[C@H]3Cc4ccc(O)c5c4[C@@]2(CCN3CC2CC2)[C@H]1O5`, the Potency result in assay [1], in assay [2], in assay [5], in [6], in [12] and in [8] was “inactive” in each case. Further, the Potency in [4] is 9.35 µM (active). For the same molecule, in assay [7], the activity (max response) was 9.15% and -5.08%.

Consider `Cc1c(C(=O)Nc2cccc(C(F)(F)F)c2)cc(-c2ccccc2)n1CCCN1CCOCC1`, for which the Potency in assay [1] was 14.6 µM (active); in [2], 16.6 µM (active). Further, the Potency entry in assay [4] and in [5] was “inactive” in each case.

For `CN[C@@H]1Cc2cccc3[nH]c(=O)n(c23)C1`, the Potency result in assay [1], in [2], in [4], in assay [10], in assay [13] and in assay [11] was “inactive” throughout. In addition, the Potency entry in assay [8] is “inactive”. Moreover, the activity (max response) in [7] is -9.99%.

For `COC1=C[C@@H]2[C@@H]3Cc4ccc(OC)c(O)c4[C@]2(CCN3C)CC1=O`, the Potency entry in assay [1], in assay [4], in assay [10] and in [13] was “inactive” each time. Further, in [2], the Potency was 18.6 µM (active). In addition, in [7], the activity (max response) is -18.4%.

As to `Cc1ncc(OC[C@@]2(c3cccc(F)c3)C[C@H]2C(=O)Nc2ccc(F)cn2)c(C)n1`, the Potency result in assay [1], in assay [2], in assay [4], in assay [10], in assay [13] and in assay [8] was “inactive” each time. For the same molecule, the activity (max response) in assay [7] was 7.8%.

In the case of `Cc1sc2c(c1C)C(c1ccc(Cl)cc1)=N[C@@H](CC(=O)OC(C)(C)C)c1nnc(C)n1-2`, the Potency in [1] was 0.105 µM (active); in assay [2], 0.118 µM (active); in [3], 0.372 µM (active); in [4] it was 0.418 µM (active); in assay [5] it was 1.66 µM (active); in assay [6], 2.64 µM (active). The Potency is 1.87 µM (active) in [10], 0.166 µM (active) in assay [13], 0.235 µM (active) in assay [12] and 3.98 µM (active) in assay [8].

For the molecule `CCOP(=O)(OCC)C(C)NC(=O)N(CCCl)N=O` (configuration not stated), the Potency entry in assay [1], in assay [4], in assay [5], in assay [10], in [13] and in [12] was “inactive” in each case. The Potency result in assay [8] was “inactive”. In [2], the Potency was 16.6 µM (active). The activity (max response) in [7] is 3.2%.

On to `NCC1(CC(=O)O)CCCCC1`, for which the Potency result in assay [1], in assay [2], in [4], in [5], in [6] and in [10] was “inactive” each time. In addition, the Potency result in assay [13], in assay [12] and in [8] was “inactive” each time. Moreover, in [7], the activity (max response) was 12.5% and -5.41%.

With `Nc1ccccc1`, the Potency result in assay [1], in assay [2] and in assay [8] was “inactive” in each case. Moreover, in assay [7], the activity (max response) was 7.78%.

As for `COP(=S)(OC)Oc1ccc(Sc2ccc(OP(=S)(OC)OC)cc2)cc1`, the Potency entry in assay [1], in assay [2] and in [8] was “inactive” each time. Further, the activity (max response) in assay [7] is 9.16%.

On to `COC(C)(C)CCCC(C)C/C=C/C(C)=C/C(=O)OC(C)C` (configuration not stated), for which the Potency result in assay [1] and in assay [2] was “inactive” in each case. Besides, in [7], the activity (max response) is 12.4%.

As for `CN(C)c1cc2c(cc1Sc1nc3c(N)nccc3n1CCNCC(C)(C)C)OCO2`, the Potency in assay [1] was 0.186 µM (active); in assay [2], 184 nM (active) and 235 nM (active); in assay [7], 1.41 µM (active).

`CC(=O)OC[C@H]1O[C@@H]([S-])[C@H](OC(C)=O)[C@@H](OC(C)=O)[C@@H]1OC(C)=O.CC[PH+](CC)CC.[Au]`: the Potency in [1] was 0.209 µM (active); in assay [2] it was 0.235 µM (active); in assay [7] it was 0.708 µM (active); in [8] it was 0.631 µM (active).

Regarding `Cn1c(COP(=O)(NCCBr)NCCBr)cnc1[N+](=O)[O-]`, the Potency is 10.5 µM (active) in assay [1] and 5.9 µM (active) in [2]. Moreover, in assay [7], the activity (max response) is -13.5%. The Potency entry in [8] is “inactive”.

Take `O=c1cccc2n1CC1CNC[C@H]2C1`: the Potency result in assay [1], in assay [2], in assay [13] and in [8] was “inactive” throughout. In addition, the activity (max response) in [7] is -2.44%.

For the molecule `NC(=O)OCCCc1ccccc1`, the Potency entry in assay [1], in assay [2] and in assay [8] was “inactive” each time. Moreover, the activity (max response) in assay [7] is 11.5%.

For the origin of these results see PubChem BioAssay (NCATS).
